“And” between values parts separate entries of the source, which are not always exact repeats. Identical values can stand only once. Inconclusive results are not listed. More than one record can exist for a structure, and the calls need not agree. The source made the active and inactive calls. Rule for the calls: active = hit-call score of the fitted dose curve at least 0.9, where 1 is the maximum; inconclusive = response in the unintended direction; inactive = score below 0.9.

This test in a line: ACEA_ER_AUC_viability: ACEA Biosciences xCELLigence Real-Time Cell Analysis on Estrogen Receptor Agonism for Viability (AID 2283782).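 Note: continuous compound exposure with impedance area under curve over 80 h.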 On the procedure: ACEA_ER is a cell-based, single-readout assay that uses T47D, a human breast cell line, with measurements taken at 80 hours after chemical dosing in a 96-well plate, although TO2 (mc0.srcf) used a 384-well plate. Differences in plate size can be ignored given data normalization.ACEA_ER_AUC_viability is one of two assay component(s) measured or calculated from the ACEA_ER assay. It is designed to make measurements of real-time cell-growth kinetics, a form of growth reporter, as detected with electrical impedance signals by Real-Time Cell Electrode Sensor (RT-CES) technology.Data from the assay component ACEA_ER_AUC_viability was analyzed in the positive analysis fitting direction relative to DMSO as the negative control and baseline of activity. Using a type of growth reporter, loss-of-signal activity can be used to understand changes in the viability. Furthermore, this assay endpoint can be referred to as a secondary readout, because this assay has produced multiple assay endpoints where this one serves a viability function. To generalize the intended target to other relatable targets, this assay endpoint is annotated to the cell cycle intended target family, where the subfamily is cytotoxicity.
The xCELLigence system Multi-E-Plate stations were used to measure the time-dependent response to chemicals. Each compound was tested in an eight-point, 1:4 serial dilution series starting at a maximum final concentration of 100 uM. A maximum starting concentration of 0.5% DMSO was present in the 100 uM chemical samples and was diluted along with the test article dilution series. The screen was performed in biological duplicate using two separate, 96-well, E-Plates 96 for each dilution series (n = 2). Positive controls (MG132 and E2) and a negative control (assay media) were tested in quadruplicate on each testing plate. Then, 0.5% and 0.125% DMSO were tested in duplicates in each plate to serve as solvent controls for the 2 highest concentrations of testing compounds: 100 uM and 25 uM. Reference compounds were tested with 8 concentrations with 1:5 serial dilutions. All screening was carried out by ACEA Biosciences, Inc. (San Diego, CA). T-47D cells purchased from ATCC were maintained in RPMI1640 media supplemented with 10% characterized fetal bovine serum (FBS). Before screening, T-47D cells were preconditioned in assay medium: phenol red-free RPMI1640 supplemented with 10% charcoal-stripped FBS. Cells were then detached and seeded in E-Plates 96 in assay medium. After overnight monitoring of growth once every hour, compounds were added to […] cells and remained in the medium until the end of the experiment. Cellular responses were then recorded once every 5 min for the first 5 h, and once every hour for an additional 100 h.
Turning to `CC(O)C(=O)O` (stereo not given), the compound was classed as inactive.
The same measure, in the same setting: the same measure for `CCCCC[C@H](O)CC(=O)CCc1ccc(O)c(OC)c1`: “inactive”.
On the same count and under the same terms, the result for `O=[N+]([O-])c1ccc(O)cc1` reads “inactive”.
For orientation: AC50 means the midpoint of the concentration-response curve, whichever way the signal moves. As for `CC#C[C@]1(O)CC[C@H]2[C@@H]3CCC4=CC(=O)CCC4=C3[C@@H](c3ccc(N(C)C)cc3)C[C@@]21C`, the half-maximal activity concentration (AC50) was 90.5 µM (active) and 83.7 µM (active) and 82.6 µM (active).
Same read-out and setting: the result for `Cc1cc(CCN2CCN(c3nsc4ccccc34)CC2)cc2c1NC(=O)CC2(C)C` reads 18.2 µM (active).
The same measure, in the same setting: the result for `CN1CCN(c2ccccc2/C=C2\SCCN(c3ccc(Cl)c(Cl)c3)C2=O)CC1` reads 50 µM (active); that for `FC(F)(I)C(F)(F)C(F)(F)C(F)(F)C(F)(F)C(F)(F)I`, 45 µM (active).
For `C=C(C)C(=O)OCCC(F)(F)C(F)(F)C(F)(F)C(F)(F)C(F)(F)C(F)(F)F`, the result was inactive.
As to `O=C(O)c1ccccc1C(c1ccc(O)cc1)c1ccc(O)cc1`, the outcome was inactive.
On to `CCC(=C(c1ccc(O)cc1)c1ccc(OCCN(C)C)cc1)c1ccccc1`, for which the AC50 was 5.17 µM (active) and 6.37 µM (active) and 12.9 µM (active).
With `C[C@@H]1C[C@H]2[C@@H]3CCC4=CC(=O)C=C[C@]4(C)[C@@]3(F)[C@@H](O)C[C@]2(C)[C@@]1(O)C(=O)COP(=O)(O)O`, the call was inactive.
On the same count and under the same terms, the result for `NCC(F)(F)C(F)(F)C(F)(F)C(F)(F)C(F)(F)C(F)(F)C(F)(F)F` reads “inactive”.
On the same count and under the same terms, the same measure for `O=C(O)Cc1cc(I)c(Oc2cc(I)c(O)c(I)c2)c(I)c1`: “inactive”; for `COc1cc(CCC(=O)CC(=O)CCc2ccc(O)c(OC)c2)ccc1O`: “inactive”.
Same read-out and setting: the same measure for `O=C(/C=C/c1ccc(O)cc1)CC(=O)/C=C/c1ccc(O)cc1`: “inactive”; for `OCCC(F)(F)C(F)(F)C(F)(F)C(F)(F)C(F)(F)C(F)(F)F`: “inactive”.
On to `CC(O)CO` (stereo not given), for which the call was inactive.
Turning to `Oc1cc2ccccc2c2ccccc12`, the AC50 is 4.66 µM (active).
On the same count and under the same terms, the same measure for `CCCCCCCCCCCCc1ccccc1S(=O)(=O)O`: 83.7 µM (active).
Still for that read-out and setting: the same measure for `CC(C)(C)c1ccc(O)c(C(C)(C)C)c1`: 17.3 µM (active).
As to `Cc1cc(C)c(O)c(C)c1`, the compound was classed as inactive.
Turning to `CC[C@H](c1ccc(O)cc1)[C@@H](CC)c1ccc(O)cc1`, the result was inactive and the AC50 was 83.3 µM (active).
As to `CC(C)(C)CC(C)(C)c1ccc(O)c(-n2nc3ccccc3n2)c1`, the AC50 is 21.6 µM (active).
For `CCC(C)(C)C1CCC(O)CC1` (stereo not given), the compound was called inactive.
Turning to `NC(=O)N1C(=O)C(C(=O)c2cc(Cl)cs2)c2cc(F)c(Cl)cc21` (stereo not given), the AC50 was 87.5 µM (active).
Same read-out and setting: the same measure for `Cc1oc(-c2ccccc2)nc1CCOc1ccc(C[C@H](Nc2ccccc2C(=O)c2ccccc2)C(=O)O)cc1`: 78.5 µM (active).
With `Nc1cccc2c(N)cccc12`, the compound was classed as inactive.
With `CCCOc1sc(C(=O)N2CCC(c3cc(CN)ccc3F)CC2)c(C)c1Br`, the AC50 is 5.11 µM (active).
For the compound `OCCC(F)(F)C(F)(F)C(F)(F)C(F)(F)C(F)(F)C(F)(F)C(F)(F)C(F)(F)F`, the call was inactive.
The same measure, in the same setting: the result for `CC(C)(C)c1cccc(C(C)(C)C)c1O` reads “inactive”.
`CCN(CC)CCNc1ccc(CNC=O)c2sc3ccc(OC)cc3c(=O)c12`: the AC50 is 83.2 µM (active).
Same read-out and setting: the same measure for `OC1CCC(C2CCCCC2)CC1` (stereo not given): 83 µM (active) and 84.8 µM (active) and 86.7 µM (active); for `CCCCCCCCCCCCCC[N+](C)(C)C`: 15.9 µM (active) and 6.59 µM (active).
As for `CN1CCC[C@H]1c1cccnc1`, the call was inactive.
As to `NC(=O)N(O)[C@@H]1C=C[C@H](Oc2cccc(Oc3ccc(F)cc3)c2)C1`, the AC50 is 92.6 µM (active).
Take `c1ccc2c(c1)ccc1ccccc12`: the call was inactive.
Take `CCCCCCC(=O)O`: the call was inactive.
The same measure, in the same setting: the same measure for `c1ccc2c(c1)Cc1ccccc1-2`: “inactive”; for `CCc1ccc(CCOc2ccc(CC3SC(=O)NC3=O)cc2)nc1` (stereo not given): “inactive”.
